Here are results for 14 molecules from PubChem BioAssay (NCI).

Structures are written as SMILES. The panel holds about 83,000 compounds, 20% with a hit somewhere; the sample as a whole holds those more often.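 The endpoint reported here, percent growth, reads 100 for growth as untreated, 0 for no net growth and -100 for all cells dead.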 A number with no mark means an inactive call. Calls of active or inactive are those of the source. How the source made its calls: active means growth percent below 10; inactive means the rest.

Some test systems named below: T-47D breast; BT-549 breast; MDA-MB-435 melanoma; SW-620 colon; MCF7 breast; HCT-116 colon; HCC-2998 colon; KM12 colon.
Holding throughout (test): NCI-60 one-dose screen, 48 h (100 = growth as untreated, 0 = no growth, -100 = all killed)
Common to all, as to details: 10 µM unless noted

For `COc1ccc(-c2nc3ccc(-c4nc5ccc(N6CCN(C)CC6)cc5[nH]4)cc3[nH]2)cc1OC`, the growth with T-47D breast is 28.3%; in the assay with BT-549 breast it was 63%; in the assay with MDA-MB-435 melanoma, 41.9%; with SW-620 colon it was 49.2%; in the assay on MCF7 breast, 21.1%; in the assay on HCT-116 colon, 23.5%. Also, the growth with HCC-2998 colon was 77.7%; in the assay with KM12 colon, 97.8%.
Regarding `O=C(COc1ccc(-c2nc3cc(Cl)c(Cl)cc3[nH]2)cc1)N=Nc1c(O)[nH]c2ccccc12`, the growth is -37.9% (active) with T-47D breast; 64.7% in the assay on BT-549 breast; 25.6% in the assay on MDA-MB-435 melanoma; -32.3% (active) with SW-620 colon; -49.7% (active) in the assay on MCF7 breast; 16.2% in the assay with HCT-116 colon. The growth is -3.87% (active) in the assay with HCC-2998 colon and -38.8% (active) in the assay with KM12 colon.
`COc1ccc2nc(NC(=O)CSc3nnc4n3S(=O)(=O)c3ccccc3N4c3ccccc3)sc2c1`: the growth with T-47D breast was 93.7%; in the assay with BT-549 breast, 83.7%; in the assay on MDA-MB-435 melanoma it was 97.8%; in the assay with SW-620 colon it was 107%; in the assay with MCF7 breast it was 82.3%; with HCT-116 colon, 87.9%. For the same molecule, the growth with KM12 colon was 97.4%.
As for `COc1cccc(-c2nc3sccn3c2-c2ccnc(NCCCNS(=O)(=O)c3cccc(Cl)c3)c2)c1`, the growth in the assay with T-47D breast is -4.56% (active); with BT-549 breast, 20.2%; in the assay on MDA-MB-435 melanoma, 37.4%; with SW-620 colon, 67.5%; in the assay on MCF7 breast it was 44.4%; with HCT-116 colon it was 34%. The growth with HCC-2998 colon is 81.6%; with KM12 colon, 64.8%.
Consider `COc1ccc(C(=O)COc2ccc(/C=C3\COc4ccc(OC)cc4C3=O)cc2)cc1`, for which the growth is 84.9% in the assay on T-47D breast; 77.6% in the assay with BT-549 breast; 77.1% in the assay with MDA-MB-435 melanoma; 80.2% in the assay with SW-620 colon; 34.2% in the assay with MCF7 breast; 64% in the assay with HCT-116 colon. Moreover, in the assay on KM12 colon, the growth is 68.4%.
Take `CC(=O)O[C@H]1CC[C@]2(C)[C@H]3CC=C4[C@@H]5CC(C)(C)CC[C@]5(C(=O)NCCNCCN)CC[C@@]4(C)[C@]3(C)CC[C@H]2C1(C)C`: the growth in the assay with T-47D breast is -46.5% (active); with BT-549 breast, 92.8%; in the assay with MDA-MB-435 melanoma, -55.5% (active); in the assay on SW-620 colon it was -84.6% (active); with MCF7 breast, -90.7% (active); in the assay with HCT-116 colon, -91.2% (active). For the same molecule, the growth is -92.1% (active) with HCC-2998 colon and 19.7% with KM12 colon.
For `CC(=O)OC[C@H]1O[C@H](OC(C)=O)[C@H](NC(=O)/C=C/CCl)[C@@H](OC(C)=O)[C@@H]1OC(C)=O`, the growth in the assay with T-47D breast was 69.1%; in the assay on BT-549 breast it was 85.9%; in the assay on MDA-MB-435 melanoma it was 80.4%; in the assay with SW-620 colon, 26%; in the assay on MCF7 breast it was 79.3%; with HCT-116 colon, 60.4%. In the assay on KM12 colon, the growth was 80.5%.
As for `CC(=O)c1cc2c(N)c(C(=O)Nc3ccccc3)sc2nc1C`, the growth is 99.5% with T-47D breast; 67.3% with BT-549 breast; -29.3% (active) in the assay with MDA-MB-435 melanoma; 69.4% with SW-620 colon; 59.8% with MCF7 breast; 102% with HCT-116 colon. The growth in the assay with HCC-2998 colon was 79.4%; in the assay on KM12 colon, 75.1%.
`Nc1n[nH]c2ccc([C@@H]3Nc4ccc5[nH]ncc5c4[C@H]4C5C=CC(C5)[C@@H]34)cc12` (stereo partly drawn): the growth in the assay on T-47D breast is 80%; in the assay on BT-549 breast, 3.98% (active); in the assay on MDA-MB-435 melanoma, -28.1% (active); in the assay on SW-620 colon it was 22.8%; in the assay on MCF7 breast, 17.8%; in the assay on HCT-116 colon it was 6.63% (active). Moreover, the growth in the assay with HCC-2998 colon is 14.3%; with KM12 colon, 10.4%.
As for `Cn1cc(C(=O)c2nc(-c3c[nH]c4ccccc34)no2)c2ccccc21`, the growth was 44.4% with T-47D breast; 69.7% in the assay on BT-549 breast; 7.96% (active) in the assay with MDA-MB-435 melanoma; 56.8% in the assay on SW-620 colon; 20% in the assay with MCF7 breast; 47.1% with HCT-116 colon. The growth was 45.5% with HCC-2998 colon and 21.9% in the assay on KM12 colon.
`c1ccc(-c2c(-c3ccccc3)[n+](Cc3ccc4ccccc4c3)c(-c3ccc(-c4nc5ccccc5s4)cc3)n2Cc2ccc3ccccc3c2)cc1`: the growth in the assay with T-47D breast is -78.2% (active); in the assay on BT-549 breast, -87.5% (active); in the assay on MDA-MB-435 melanoma it was -76.9% (active); in the assay on SW-620 colon, -78.3% (active); in the assay on MCF7 breast, -65.5% (active); with HCT-116 colon, -83.5% (active). Moreover, the values for the growth in the assay with HCC-2998 colon and in the assay with KM12 colon were -93.8% (active) and -88.1% (active), respectively.
For `COc1ccc2c(c1)C(=O)/C(=C/c1ccccn1)CC2`, the growth was 54.2% with T-47D breast; 96.4% in the assay with BT-549 breast; 57.4% in the assay with MDA-MB-435 melanoma; 57.5% in the assay with SW-620 colon; 15.1% with MCF7 breast; 26.3% in the assay with HCT-116 colon. In addition, in the assay with KM12 colon, the growth is -10% (active).
On to `Brc1ccc(-c2csc(Nc3ccccn3)n2)cc1`, for which the growth in the assay with T-47D breast is 53.7%; in the assay with BT-549 breast, 112%; in the assay with MDA-MB-435 melanoma it was 88.5%; with SW-620 colon, 103%; in the assay on MCF7 breast, 34.5%; in the assay on HCT-116 colon, 81.3%. Moreover, the growth is -5.04% (active) with HCC-2998 colon and 86.4% in the assay on KM12 colon.
With `CCCCC(=O)OCC1OC(n2cnc3c(=S)nc[nH]c32)C(OC(=O)CCCC)C1OC(=O)CCCC` (stereo not drawn), the growth with T-47D breast was 36.1%; with BT-549 breast, 43.9%; in the assay with MDA-MB-435 melanoma, 29.4%; with SW-620 colon, 23.5%; in the assay with MCF7 breast, 20.2%; with HCT-116 colon it was 27.3%. For the same molecule, the growth was -0.586% (active) in the assay on HCC-2998 colon and 36.1% in the assay with KM12 colon.
